The list is not random: actives were taken first. Their share in the collection is about 19%.
Shiga inhibitor = Shiga toxin inhibition; inhibition, % at 38.7 µM; AID 2315; 9.2% of 290,000 active; Vero cells, Shiga toxin protein synthesis inhibition reporter; in the data active = inhibition mostly above about 28%, no sharp cut-off; inactive = mostly below about 43%; note: 0% is about no effect
Pf growth 96h = inhibits malaria parasite growth, 96 h; P. falciparum luciferase reporter growth, 96 h; Potency, µM (top dose mostly 28.7 µM), for the others: at the top dose activity change, negative = inhibition, usual class: inhibitors; 6.9% of 320,000 active; note: potency is the fitted concentration of half-maximal effect; % is set by controls: 0 for no effect and ±100 for the full control effect
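Readout is luminescence from an integrated firefly luciferase in P. falciparum. Red cells, 2% hematocrit and 0.05% parasitemia final, were cultured with compound through two parasite generations (96 hours) at 37 C, 5% CO2.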
Pf growth 48h = inhibits P. falciparum growth in the first generation, 48 h | Potency, µM (highest dose often 28.7 µM), for the others: at the top dose activity change, negative = inhibition, usual class: inhibitors | P. falciparum luciferase growth in erythrocytes, 48 h | 5.9% of 310,000 active; note: potency is the fitted concentration of half-maximal effect; % is set by controls: 0 for no effect and ±100 for the full control effect
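Read-out is firefly luciferase luminescence from an integrated reporter in P. falciparum, so falling signal marks reduced parasite growth. Infected erythrocytes were at 2% hematocrit and 0.1% parasitemia (final) in Albumax-supplemented RPMI 1640.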
Cycloheximide cs = affects cycloheximide protein synthesis inhibition readout, counter-screen | max response, % | AID 2314 | 12% of 300,000 active | cell reporter, cycloheximide protein synthesis inhibition counterscreen; in the data active = max response mostly above about 13%, no sharp cut-off; inactive = mostly below about 14%; note: read at 38.3 µM for the half of the compounds with a filed dose; 0% is about no effect
SARS PLpro yeast = inhibitors of SARS-CoV papain-like protease in yeast. Potency, µM (titrated, usually from 32.9 µM), for inactives: at the top dose activity, positive = growth rescue, usual class: activators. S. cerevisiae expressing SARS-CoV PLpro, growth rescue. 0.19% of 330,000 active; calls by dose curve; note: potency is the fitted concentration of half-maximal effect; 0% is about no effect; nearly all actives have a fitted effect of over 55% in size
AMA1-RON2 inh = inhibitors of Plasmodium falciparum AMA1-RON2 interaction. 0.2% of 360,000 active. AlphaScreen AMA1-biotinylated RON2 peptide binding. Potency, µM (titrated, usually from 58.2 µM), inactives show top-dose activity change, negative = inhibition, usual class: inhibitors;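 note: potency is the fitted concentration of half-maximal effect; 0% = vehicle wells and -100% = peptide control; nearly all actives have a fitted effect of over 45% in size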
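AMA1 (3D7) with his tag at 25 nM final met compounds first, then biotinylated RON2 peptide at 25 nM; detection used donor plus acceptor beads, 10 µg/mL apiece, read by AlphaScreen after 30 min at room temperature.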
Active calls of the source: *; u = inconclusive; x = no result shown; [ ] = another dose, or the depositor's remark. Unless noted, calls come from the whole dose curve; as a rule, active = well fitted curve in the direction sought with a large enough effect; inconclusive = small, poorly fitted or top-dose-only effect, or another doubt; inactive = no such curve, though single readings can be large; an effect the other way counts as inactive or inconclusive.

SMILES	Shiga inhibitor	Pf growth 96h	Pf growth 48h	Cycloheximide cs	SARS PLpro yeast	AMA1-RON2 inh
COc1ccc(COC(=O)CCc2c[nH]c3ccccc23)cc1F	x	x	x	x	x	-19%
Cc1c(C(=O)N2CCN(S(=O)(=O)c3ccccc3)CC2)oc2ccc(Br)cc12	x	x	x	x	0%	2%
O=C(Cn1cc(C(=O)c2ccco2)c2ccccc21)NC1CC1	-9	1%	11%	1	-1%	8%
Cn1ccc2c(-c3ccc4[nH]ccc4c3)cc3c(c21)C1CCC3O1 (stereo unspecified)	x	x	x	x	x	-27%
COc1ccc(CCNC(=O)C2CC(c3c(Cl)cccc3Cl)=NO2)cc1 (stereo unspecified)	-4	1%	-8%	9	-3%	27%
CCOC(=O)c1cccc(-n2c(-c3ccc(OC)cc3)nc3nc4ccccc4nc32)c1	-9	u	-3%	-1	3%	x
COC(=O)Cc1cc(=O)[nH]c(Nc2nc3ccccc3o2)n1	31*	32%	11%	17*	3%	23%
COc1ccc(NC(=S)Nc2cccc(C)n2)cc1	62	u	4.7µM*	19*	0%	27%
COc1ccc([N+](=O)[O-])cc1NC(=O)C(C)OC(=O)/C=C/c1ccco1 (stereo unspecified)	36*	-19%	9%	17*	15%	-11%
O=C(N/N=C/c1cccc([N+](=O)[O-])c1)c1cc2ccccc2o1	-12	u	5%	10	8%	-6%
O=C(Nc1ccc2oc(-c3ccncc3)nc2c1)c1ccco1	48	18%	u	27*	-25%	-10%
S=C(NCCc1ccccc1)NCCc1cnc[nH]1	x	u	25%	16*	8%	45%
COc1cc(/C=C2/C(=O)NN(c3cccc(Cl)c3)C2=O)cc(OC)c1O	-1	u	-8%	0	11%	-9%
O=C(Cn1ncc(Cl)c(Cl)c1=O)N1CCN(S(=O)(=O)c2ccc3ccccc3c2)CC1	-36	u	-14%	-10	-18%	-17%
CCOc1ccc(CN2CCC(C(=O)Nc3cccc(-c4ccn[nH]4)c3)CC2)cc1Cl	43*	u	u	24*	-2%	6%
COc1ccccc1NC(=O)c1ccccc1NC(=O)c1cccs1	22	u	2%	1	-2%	13%
C=CCN1C(=O)/C(=C\C=C2\N(C)c3ccccc3C2(C)C)SC1=S	-11	29%	-5%	-1	-13%	9%
Cc1cc(C(=O)OCC(=O)NCc2ccc(Cl)cc2Cl)c(C)o1	x	10%	-17%	x	-4%	-6%
Cn1c(N)c(C(=O)COC(=O)CCc2ccccc2)c(=O)n(C)c1=O	-6	0%	17%	-3	1%	-1%
O=C(Nc1ccc(NC(=O)c2ccc(Cl)cc2Cl)cc1)c1cccs1	5	u	6%	1	1%	15%
O=C(O/N=C(\c1ccccc1)c1ccncc1)c1ccccc1Cl	-6	-15%	-11%	-1	-16%	-1%
CCCc1nc2oc3ccccc3c(=O)c2c(=O)n1-c1ccc(C)cc1	66*	1%	26%	36*	-1%	12%
COC(=O)[C@H](c1ccccc1Cl)N1CCc2sccc2C1	5	8.3µM*	12µM*	-2	-13%	8%
Cn1cccc1C1NC(=O)c2c(sc3c2CCC(C(C)(C)C)C3)N1 (stereo unspecified)	29*	x	u	11*	-12%	-25%
COc1ccc(CCC(=O)O)c(O)c1	-9	-1%	0%	-5	0%	-19%
CC(C)(C)OC(=O)N1CCC(NC(=O)c2ncn(Cc3ccccc3)c2C(=O)NC2CCN(C(=O)OC(C)(C)C)CC2)CC1	x	u	5.2µM*	x	0%	-8%
COCCn1c(SC(C)C(=O)Nc2ccc(N3CCOCC3)cc2)nnc1-c1ccncc1 (stereo unspecified)	x	72%	10%	x	x	12%

Source: PubChem BioAssay (National Center for Advancing Translational Sciences (NCATS))
